High-throughput results (PubChem)
Pf growth 48h: inhibits P. falciparum growth in the first generation, 48 h; 310,000 tested, 5.9% active; P. falciparum luciferase growth in erythrocytes, 48 h; AID 504832; Potency, µM (series often up to 28.7 µM), for inactives: at the top dose activity change, negative = inhibition, actives largely listed as inhibitors; also: potency is read from the fitted curve at half-maximal effect; % is scaled to controls: 0 for no effect and ±100 for the full control effect
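First compound was added to culture medium, then infected red cells at 0.1% parasitemia and 2% hematocrit (final). After incubation at 37 C under 5% CO2, luciferase detection reagent was dispensed and light output recorded.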
Cycloheximide cs: affects cycloheximide protein synthesis inhibition readout, counter-screen; cell reporter, cycloheximide protein synthesis inhibition counterscreen; max response, %; 300,000 tested, 12% active; AID 2314; in the data active = max response mostly above about 13%, no sharp cut-off; inactive = mostly below about 14%; also: read at 38.3 µM for the half of the compounds with a filed dose; 0% is about no effect
Pf growth 96h: inhibits malaria parasite growth, 96 h; P. falciparum luciferase reporter growth, 96 h; Potency, µM (top dose mostly 28.7 µM), inactives show at the top dose activity change, negative = inhibition, hits mostly inhibitors; 320,000 tested, 6.9% active; also: potency is read from the fitted curve at half-maximal effect; % is scaled to controls: 0 for no effect and ±100 for the full control effect
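Compounds incubated with erythrocytes infected by luciferase-expressing P. falciparum (2% hematocrit, 0.05% parasitemia final) for 96 hours, 37 C in 5% CO2. Growth inhibition scored as decreased luciferase luminescence.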
Shiga toxin inh: Shiga toxin inhibition. Vero cells, Shiga toxin protein synthesis inhibition reporter. inhibition, % at 38.7 µM. 290,000 tested, 9.2% active. AID 2315; in the data active = inhibition mostly above about 28%, no sharp cut-off; inactive = mostly below about 43%; also: 0% is about no effect
* hit, by the source's call; i = inactive; u = inconclusive; x = not tested or not shown; [ ] = dose if it differs, or a comment. Only some compounds are listed: those with a hit (about 21% of all), similar ones and a draw of the others. Unless noted, calls follow the shape of the dose curve; as a rule, active = well fitted inhibition curve with a large enough effect; inconclusive = small, poorly fitted or top-dose-only effect, or another doubt; inactive = no such curve, though single readings can be large or run the other way.

SMILES	Pf growth 48h	Cycloheximide cs	Pf growth 96h	Shiga toxin inh
CCSc1ccc2c(c1)N(CCCN1CCN(C)CC1)c1ccccc1S2	9.3µM*	x	u	x
CC(C)C[C@@]12C(=O)N(c3ccc(Br)cc3)C(=O)N1[C@H](c1ccc(Br)cc1)[C@@H]1C(=O)N(C(C)(C)C)C(=O)[C@@H]12	-40%	-2	u	-8
C=CCn1c(C)cc(C(=O)COc2ccc(C)nc2[N+](=O)[O-])c1C	38%	75*	12%	98*
COc1ccc(NC(=S)N2CCN(S(=O)(=O)c3ccc(F)cc3)CC2)cc1	u	12	u	-11
CCOc1ccc2[nH]c(=O)c(C(c3nnnn3CC3CCCO3)N3CCc4ccccc4C3)cc2c1 (stereo not drawn)	10µM*	-4	-14%	-12
Cc1ccc(S(=O)(=O)CC(=O)c2cc3cccc(C)c3oc2=O)cc1	18%	-1	16%	-6
O=C(Nc1nnc(C2CCCCC2)s1)C1CC(=O)N(c2ccccc2)C1 (stereo not drawn)	-4%	-3	-1%	13
Cc1cc(C)c(S(=O)(=O)N2CCN(C(=O)c3cc(=O)[nH]c4ccccc34)CC2)c(C)c1	12µM*	x	u	x
Cc1cc(OCC(=O)N(C)C2CCCCC2)cc(C)c1Cl	-2%	42*	-5%	91*
COc1ccc(NC(=O)CN(C)S(=O)(=O)c2ccc(Br)s2)cc1	-14%	10	-25%	23
Cc1ccc2cc(CN(CCN3CCOCC3)Cc3nnnn3Cc3ccco3)c(=O)[nH]c2c1C	-15%	-5	u	3
COc1cc(-c2nnc3sc(C4CCCCC4)nn23)cc(OC)c1OC	8.3µM*	-3	5.2µM*	-9
Cc1ccc2[nH]c(CSc3ccccc3)cc(=O)c2c1	u	20	13µM*	24
Cc1nn(C2CCS(=O)(=O)C2)c(Cl)c1/C=C/C(=O)OCC(=O)c1c[nH]c2ccccc12 (stereo not drawn)	u	-3	u	-2
CCOC(=O)c1cc(NC(=O)COC)ccc1O	49%	1	3%	-21
O=C(NCc1cccs1)c1noc2c1CCCCC2	111%	23*	u	54*
Oc1[nH]c2ccccc2c1N=Nc1cccc(Cl)c1	97%	28*	u	34*
O=S(=O)(c1ccc(F)cc1)N1CCCc2ccccc21	29%	31*	1.7µM*	x
C/C(CC(=O)Nc1ccc(F)cc1)=N\NC(=O)c1ccccn1	217%	18	-9%	24
O=C(COC(=O)c1ccc2ccccc2n1)c1ccccc1	-9%	46*	-10%	52
c1csc(CSc2nc3ccccc3s2)c1	171%	34*	u	136*
CN(C)c1ccc(NC2=C(Cl)C(=O)c3ccccc3C2=O)cc1	134%	51*	18%	69*
COc1ccc(NC2=CC(c3ccc(OC)c(OC)c3)N(c3ccc(OC)cc3)C2=O)cc1 (stereo not drawn)	u	5	u	-9
COC(=O)C(C)(C)ONC(=O)Nc1ccccc1	16%	-2	0%	28
CCCOc1ccc(C(=O)CCC(=O)OCC(=O)N2CC(=O)Nc3ccccc32)cc1	x	32*	52%	-7
SMILES	Pf growth 48h	Cycloheximide cs	Pf growth 96h	Shiga toxin inh
CC(=O)NC(c1ccc(C(C)C)cc1)c1ccc2cccnc2c1O (stereo not drawn)	7.4µM*	3	228%	-11
CC(=O)c1csc(Nc2ccccc2Cl)n1	99%	33*	186%	68*
COC(=O)c1ccc(C(=S)N2CCOCC2)cc1	14%	6	-10%	-3
Cc1cccc(NC(NC(=O)c2cccnc2)C(Cl)(Cl)Cl)c1 (stereo not drawn)	u	-9	13µM*	-5
Cc1nc(C)c(-c2ccc(SCC(=O)Nc3cccc(Cl)c3C)nn2)s1	-29%	9	-20%	14
Cc1ccc(C2C3C(=O)N(c4ccccc4)C(=O)C3N3CCCN23)cc1 (stereo not drawn)	81%	28*	206%	-9
NC(=O)CSc1nc2ccccc2c(=O)n1Cc1ccco1	-8%	-4	u	1
N#CC1=C(Nc2ccccc2)SC=C(c2ccc(Cl)c(Cl)c2)N=C1N1CCOCC1	13µM*	7	u	-4
CC1CC(CCC(=O)NC(=S)Nc2ccc(Cl)cn2)C(=O)O1 (stereo not drawn)	-3%	14	u	3
Clc1ccc(OCc2cnc(Cl)s2)cc1	40%	26*	70%	49
O=C(N/N=C/c1cccc(O)c1)c1ccc(COc2ccccc2Br)cc1	4%	10	u	25
N/C(=N\OC(=O)c1cccs1)c1ccccc1	149%	35*	u	80*
Cc1ccc(-n2ncc3c(=O)n(CC(=O)NC4CCCCC4)cnc32)cc1	2%	4	4.7µM*	-2
Cc1ccc(NC(=O)CN(C)C2CCCCC2)cc1Br	8%	7	u	11
CC(C)C(=O)Nc1cccc(C(=O)Nc2ccc(S(=O)(=O)N3CCOCC3)cc2)c1	-11%	-2	10µM*	-5
CCN(CC)S(=O)(=O)c1ccc(C(=O)NCc2ccc3[nH]c4c(c3c2)CCCC4)cc1	u	-3	12µM*	-12
O=C(CSc1cc(Cl)ccc1Cl)NC1CCCC1	6%	-3	-2%	-7
CCC(COC)Oc1cc(NCc2ccccc2)c2ncn(C(C)C)c2c1 (stereo not drawn)	4.1µM*	x	u	x
COc1cccc(NC(=S)N2CCN(S(=O)(=O)c3ccccc3)CC2)c1	u	2	u	-7
OC(CN1CCN(c2ccccc2F)CC1)c1ccc(F)cc1 (stereo not drawn)	u	9.9*	u	12
CC(CCN1CCN(c2ccc(F)cc2)CC1)c1ccccc1 (stereo not drawn)	-11%	-2	i	10
O=C(NCCN1CCOCC1)c1cc(-c2ccco2)on1	39%	11	101%	31*
COC(=O)Cc1csc(Nc2ccccc2)n1	8%	31*	u	97*
CCCCC1CCC(C(=O)NCC(c2ccco2)N2CCOCC2)CC1 (stereo not drawn)	-14%	13	-7%	-4
CCCNC(=O)c1ccc(-c2nc3ccccc3s2)s1	x	48*	-91%	28
SMILES	Pf growth 48h	Cycloheximide cs	Pf growth 96h	Shiga toxin inh
COCCN1C=C(C(=O)OC)C(c2ccccc2C(F)(F)F)C(C(=O)OC)=C1	u	-3	u	-24
CCOC(=O)c1ccc(NC(=O)c2ccccc2C)cc1	19%	53*	-26%	86*
CCOC(=O)CCCCC(=O)c1[nH]c(=O)[nH]c1Cn1ccnc1	0.47µM*	7	x	13
Cc1cc2nc(-c3cccc(NC(=O)c4ccc(Br)o4)c3)oc2cc1C	44%	41*	x	80
Cc1ccc(O)c(/C=N/NC(=O)C2=NNC(c3ccccc3)(c3ccccc3)C2)c1	2.9µM*	1	u	21
COc1cc(C(=O)NCCSc2ccc(Br)cc2)cc(OC)c1OC	u	12	2%	-10
CC(C)[C@H](NC(=O)c1nn(Cc2ccccc2)c(=O)c2ccccc12)C(=O)O	-23%	-1	-13%	17
